Consider 40 molecules from PubChem BioAssay AID602364 (National Center for Advancing Translational Sciences (NCATS), 2012).

Results filed as inconclusive are left out. Activity calls are given as the source filed them. Calls follow the shape of the dose curve; as a rule, active = well fitted inhibition curve with a large enough effect; inconclusive = small, poorly fitted or top-dose-only effect; inactive = flat fitted curve, though single readings scatter.

Sequence of Luciferin 4-monooxygenase (Photinus pyralis) (P08659 whole entry, looked up): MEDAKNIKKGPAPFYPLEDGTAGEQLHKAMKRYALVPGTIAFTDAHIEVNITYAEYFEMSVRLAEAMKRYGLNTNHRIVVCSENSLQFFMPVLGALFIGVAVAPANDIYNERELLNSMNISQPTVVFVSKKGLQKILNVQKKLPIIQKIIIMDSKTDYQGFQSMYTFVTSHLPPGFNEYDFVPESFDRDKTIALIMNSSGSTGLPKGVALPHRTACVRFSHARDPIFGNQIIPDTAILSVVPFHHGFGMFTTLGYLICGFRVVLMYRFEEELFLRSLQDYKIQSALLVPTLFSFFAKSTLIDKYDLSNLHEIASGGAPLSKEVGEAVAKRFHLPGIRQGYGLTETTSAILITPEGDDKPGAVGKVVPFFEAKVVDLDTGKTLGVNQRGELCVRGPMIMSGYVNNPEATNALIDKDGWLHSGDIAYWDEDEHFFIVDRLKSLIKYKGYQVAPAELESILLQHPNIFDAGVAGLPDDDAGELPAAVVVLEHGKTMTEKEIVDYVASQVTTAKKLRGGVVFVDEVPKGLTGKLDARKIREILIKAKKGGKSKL

For the assay, the target named is Luciferin 4-monooxygenase (Photinus pyralis) (UniProt P08659). Nature of the assay: FLuc inhibitory activity for the follow-up compounds in a biochemical assay with 1mM ATP. Particulars: purified P. pyralis luciferase, luminescence; series mostly up to 57.5 µM. From the text:
NCGC Assay Overview: Firefly (Photinus pyralis) luciferase is one of the most commonly used transcriptional reporters. It is considered one of the more dynamically responsive reporters - that is, responsive to changes in reporter transcription - as it requires no post-translational modifications and is enzymatically active directly after protein synthesis (Wood, 1998). With no endogenous expression in mammalian cells and without the requirement of external excitation, it offers very little background signal, thus generally providing excellent signal to background for most assays. Previous profiling work to determine the prevalence of compounds that affect FLuc enzymatic activity (PubChem AID 411) identified that ~3% of the MLSMR library (then at ~72K) inhibited FLuc. […] Of the compounds identified in this profile that inhibited FLuc, 151 compounds were selected for further analysis, in an effort to better understand their mode of inhibiting FLuc. The assay described here was to determine the activity of the compounds in a FLuc assay that contained a KM concentration of D-luciferin and a high concentration (1mM) of ATP.
NCGC Assay Protocol Summary: Reagents: 50mM Tris acetate, pH 7.5; 10mM Mg acetate; 10uM D-luciferin (Sigma #L9504); 1mM ATP; 0.01% Tween-20; 0.05% BSA; 10nM P. pyralis luciferase (Sigma #L9506) Control compounds used were two known firefly luciferase inhibitors (3-(5-(3-chlorophenyl)-1,2,4-oxadiazol-3-yl)benzoic acid and 5-(2-fluorophenyl)-3-phenyl-1,2,4-oxadiazole), and DMSO. Three microliters containing firefly luciferase substrates in buffer (final concentrations: 50mM Tris acetate, pH 7.5, 10mM Mg acetate, 0.01% Tween-20, 0.05% BSA, 10uM D-luciferin, 1mM ATP) are dispensed into each well of a Greiner white, solid-bottom 1536-well format plate using a flying reagent dispenser (FRD). These assay plates were then treated with 23nL of compound or DMSO using a Kalypsys pin tool, which allows for delivery of a 12-point intraplate titration of each compound to the assay plate (quantitative HTS), with a final compound concentrations ranging from approximately ~60uM to 0.3nM. One microliter of firefly luciferase in […] Tris-acetate buffer was then delivered by FRD to each well for a final enzyme concentration of 10nM. Luciferase activity was then measured using a ViewLux CCD imager (PerkinElmer), with an average exposure time of 2-30 seconds (2X binning, medium/high gain).
Consider `O=C(O)c1ccc(NC(=O)c2ccccc2NC(=O)c2ccccc2Br)cc1`, for which the Potency result is “inactive”. With `COc1ccc2nc(NC(=O)c3ccco3)sc2c1`, the Potency is 183 nM (active). The same measure for `O=C(Nc1ccccc1C(=O)O)c1cccc(C(=O)Nc2ccccc2C(=O)O)c1`: 11600 nM (active); for `NC(=O)Cc1ccc2sc(-c3ccccc3)nc2c1`: 1160 nM (active). The same measure for `O=C(Nc1ccccc1C(=O)O)c1cc(S(=O)(=O)Nc2cccc(F)c2)ccc1Cl`: “inactive”. The same measure for `O=C(Cc1ccccc1)Nc1ccc(C(=O)Nc2ccccc2C(=O)O)cc1`: 20600 nM (active). `O=C(Nc1ccccc1C(=O)O)c1cccc(S(=O)(=O)Nc2ccc(Br)cc2)c1`: the Potency entry was “inactive”. As to `COc1ccc(C(=O)Nc2ccccc2C(=O)Nc2ccccc2C(=O)O)cc1`, the Potency was 4610 nM (active). The same measure for `CC(C)C(=O)Nc1cccc(C(=O)Nc2ccccc2C(=O)O)c1`: 11600 nM (active); for `COc1ccc2nc(NC(=O)c3cnccn3)sc2c1`: 517 nM (active). The same measure for `Cc1c(NC(=O)C(C)(C)C)cccc1-c1nc2ccccc2s1`: 25900 nM (active).

`CN=c1scc(-c2ccccc2F)n1/N=C/c1ccc[nH]1`: the Potency is 58 nM (active). The same measure for `CC(C)c1ccc(-c2nc3ccccc3s2)cc1`: 41.1 nM (active); for `Cc1ccc(C(=O)Nc2cccc(C(=O)O)c2)cc1S(=O)(=O)N1CCCCC1`: 291 nM (active); for `Cc1ccc(C(=O)Nc2cccc(C(=O)O)c2)cc1S(=O)(=O)N1CCOCC1`: 3260 nM (active).

Take `O=C(Nc1ccccc1C(=O)O)c1cc(S(=O)(=O)NCc2ccccc2)ccc1Cl`: the Potency result is “inactive”. The same measure for `COc1ccc2nc(NC(=O)c3ccc(S(=O)(=O)N4CCCC(C)C4)cc3)sc2c1` (stereo not given): “inactive”; for `c1ccc2sc(-c3ccc4c(c3)OCO4)nc2c1`: 91.9 nM (active); for `CCOc1ccc2nc(NC(=O)c3ccccn3)sc2c1`: 130 nM (active).

On to `COc1ccc(C(=O)Nc2ccccc2C(=O)N/N=C/c2ccc(O)c(OC)c2)cc1`, for which the Potency was 14.6 nM (active).

Regarding `CCOC(=O)N1CCN(CC(=O)Nc2nc3ccc(OC)cc3s2)CC1`, the Potency result is “inactive”. The same measure for `O=C(Nc1cccc(-c2nc3ccccc3s2)c1)C1=COCCO1`: 25900 nM (active). The same measure for `Cc1ccc(NS(=O)(=O)c2ccc(Cl)c(C(=O)Nc3cccc(C(=O)O)c3)c2)cc1`: “inactive”; for `O=C(O)c1ccc(NC(=O)c2cccc(C(=O)Nc3ccc(C(=O)O)cc3)c2)cc1`: “inactive”; for `O=C(Nc1ccccc1C(=O)O)c1ccc(Cl)c(S(=O)(=O)N2CCOCC2)c1`: 10300 nM (active).

Consider `CC(C)c1ccc(C(=O)Nc2ccc(-c3nc4ccccc4s3)c(Cl)c2)cc1`, for which the Potency entry is “inactive”. The same measure for `COc1ccccc1C(=O)Nc1ccc(C(=O)Nc2ccccc2C(=O)O)cc1`: “inactive”; for `O=C(Nc1ccccc1-c1nc2ccccc2s1)c1ccc(Br)o1`: “inactive”.

Regarding `Cc1c(NC(=O)c2cc(-n3cnnc3)ccc2Cl)cccc1-c1nc2ccccc2s1`, the Potency was 2910 nM (active). In the case of `COc1cccc(-c2nc3ccccc3s2)c1`, the Potency is 326 nM (active). The same measure for `COc1ccccc1C(=O)Nc1ccc(C(=O)O)cc1`: “inactive”. The same measure for `O=C(O)c1cccc(NC(=O)c2cccc(S(=O)(=O)N3CCCCC3)c2)c1`: 2310 nM (active); for `CCOc1ccc2nc(NC(=O)Cc3cccs3)sc2c1`: 3660 nM (active); for `COc1ccc2nc(NC(=O)CCc3nc(-c4ccccc4F)no3)sc2c1`: “inactive”. Regarding `CCOc1ccc(C(=O)Nc2ccccc2C(=O)O)cc1`, the Potency is 1830 nM (active). The same measure for `CCOc1c(Cl)cc(C(=O)Nc2ccccc2C(=O)O)cc1Cl`: 18300 nM (active); for `O=S(=O)(c1ccc(-c2nc3ccccc3s2)cc1)N1CCCC1`: 919 nM (active). For the molecule `CCOc1ccc2nc(NC(=O)c3cc([N+](=O)[O-])ccc3N3CCOCC3)sc2c1`, the Potency result was “inactive”. The same measure for `CN(C)S(=O)(=O)c1ccc(C(=O)Nc2ccccc2C(=O)O)cc1`: 32600 nM (active); for `O=C(Nc1ccccc1C(=O)O)c1cc(S(=O)(=O)Nc2ccccc2)ccc1Cl`: “inactive”.
